From PubChem
In the library only some 10% were active in any assay of this set; here they are far more common.
JMJD2A Tudor: JMJD2A Tudor domain (human) inhibition; O75164; AlphaScreen JMJD2A-Tudor / H3K4me3 peptide binding; Potency, µM (doses to about 114 µM), inactives show at the top dose activity change, negative = inhibition, most hits filed as inhibitors; hit rate 4.4% among 390,000; note: potency is the fitted concentration of half-maximal effect; % is set by controls: 0 for no effect and ±100 for the full control effect; nearly all actives have a fitted effect of over 50% in size
Six1-Eya2 blk: blocks human Six1 binding to Eya2; AlphaScreen GST-Six1/His-Eya2 binding, biochemical; hits give low values; activity change, % (concentration not given with the values); hit rate 0.56% among 360,000; AID 651725; in the data active = activity change below about -65%; inconclusive = mostly about -30% to -63%; note: % is set by controls: 0 for no effect and ±100 for the full control effect
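AlphaScreen with GST-Six1 and His-Eya2 (5X mix: 250 nM and 500 nM), glutathione donor and nickel acceptor beads; buffer 50 mM Tris pH 8.0, 300 mM NaCl, 1 mM TCEP; 1 h at 37 C in the dark.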
CtBP-E1A blk: CtBP/E1A binding inhibition; AlphaScreen GST-E1A/His-CtBP binding, 1536-well; hits give low values; activity change, % (test concentration not listed); hit rate 0.49% among 340,000; AID 651724; in the data active = activity change below about -65%; inconclusive = mostly about -30% to -63%; note: % is set by controls: 0 for no effect and ±100 for the full control effect
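In 5 uL wells, 23 nL compound meets equimolar GST-E1A and His-CtBP (5X stock 125 nM each) for 2 h, 37 °C. Beads (5X, 50 ug/mL) then 1 h, 37 °C, dark.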
G9a block: G9a (human) methyltransferase inhibition; G9a H3K9 monomethylation, AlphaScreen, 2 h; Potency, µM (top dose mostly 102 µM), for the others: at the top dose activity, negative = inhibition, hits mostly inhibitors; hit rate 8.8% among 350,000; AID 504332; note: potency is the fitted concentration of half-maximal effect; % is set by controls: 0 for no effect and ±100 for the full control effect; nearly all actives have a fitted effect of over 75% in size
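Methyltransferase reactions run at room temperature for 2 h (20 nM enzyme, 500 nM biotin-H3K9 peptide, 20 uM SAM) after a 15 min compound preincubation; product detected by AlphaScreen beads and anti-H3K9me1 antibody.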
BAZ2B block: inhibitors of human BAZ2B bromodomain. Potency, µM (doses to about 114 µM), without a hit: at the top dose activity change, negative = inhibition, most hits filed as inhibitors. hit rate 4.4% among 360,000. Q9UIF8. AlphaScreen BAZ2B-H3K14Ac peptide displacement; note: potency is the fitted concentration of half-maximal effect; % is set by controls: 0 for no effect and ±100 for the full control effect; nearly all actives have a fitted effect of over 60% in size
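AlphaScreen luminescence quantifies BAZ2B engagement of H3K14Ac peptide; the protein and biotinylated peptide are both at 50 nM final, buffer PBS pH 7.4 with 0.01% Tween-20, all steps at room temperature.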
HP1b binding inh: HP1-beta chromodomain-methylated histone interaction inhibition; Potency, µM (titrated, usually from 114 µM), inactives show at the highest dose activity change, negative = inhibition, actives largely listed as inhibitors; AlphaScreen HP1-beta / biotin-H3K9me3 peptide binding; hit rate 0.56% among 390,000; AID 540317; P83916; note: potency is the fitted concentration of half-maximal effect; nearly all actives have a fitted effect of over 70% in size
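HP1-beta protein (50 nM final) preincubated 30 min at room temperature with biotinylated H3(1-18)K9me3 peptide (50 nM) in PBS pH 7.4, 0.01% Tween-20, then compound added for 30 min. AlphaScreen streptavidin donor/nickel chelate acceptor beads (10 ug/mL final), 30 min dark, luminescence read.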
The depositor's hits bear a star; ? = inconclusive; / = not tested or not shown; ! = a repeat was not active; [ ] = dose if it differs, or a comment. Unless noted, calls come from the whole dose curve; as a rule, active = well fitted inhibition curve with a large enough effect; inconclusive = small, poorly fitted or top-dose-only effect; inactive = no such curve, though single readings can be large or run the other way.

SMILES	JMJD2A Tudor	Six1-Eya2 blk	CtBP-E1A blk	G9a block	BAZ2B block	HP1b binding inh
CC(C)[C@@]1(NC(=O)[C@@H]2C[C@@H]3c4cccc5[nH]cc(c45)C[C@H]3N(C)C2)O[C@@]2(O)[C@@H]3CCCN3C(=O)[C@H](Cc3ccccc3)N2C1=O	-30.9%	4.7	7.2	?	39.8µM*	5.3%
CCN(CC)c1ccc(CC2C(=O)N(C)C(=O)N(C)C2=O)cc1	44.7µM*	-23.7	-2.0	12.6µM*	44.7µM*	?
CC[n+]1c(/C=C/C=C/c2ccc(N(C)C)cc2)sc2ccccc21	50.1µM*	0.0	3.5	39.8µM*	35.5µM*	?
COc1ccccc1N1C(=O)NC(=O)/C(=C\c2cnn(-c3ccccc3)c2)C1=O	?	19.4	4.0	8.91µM*	-25.8%	60.5%
O=P(NS(=O)(=O)c1ccccc1)(Oc1ccccc1)Oc1ccccc1	?	7.3	6.4	56.2µM*	-39.0%	25.0%
CC(C)C[C@H]1C(=O)N2CCC[C@H]2[C@]2(O)O[C@](NC(=O)[C@@H]3C=C4c5cccc6[nH]c(Br)c(c56)CC4N(C)C3)(C(C)C)C(=O)N12 (stereo partly drawn)	0.0%	-8.4	-10.8	?	?	31.9%
Cc1cc(C)cc(-n2c(C)cc(/C=C3\C(=O)NC(=O)N(C)C3=O)c2C)c1	0.4%[57.1 µM]	1.4	2.1	0.1%[59 µM]	0.6%	29.9%
Cc1ccccc1C(=O)NNC(=S)NC(=O)COc1ccccc1	4.47µM*	1.5	5.5	0.562µM*	?	?
COc1ccc(-n2c(/C=C\c3ccccc3F)nc3ccccc3c2=O)cc1OC	-18.7%	/	/	-0.2%[59 µM]	0.1%	2.5%
CC1C(=O)OC2CCN3CC=C(COC(=O)[C@](C)(O)[C@]1(C)O)C23 (stereo partly drawn)	/	/	/	-9.9%[2.33 µM]	/	/
Cc1ccc2nsnc2c1-n1c(C)nc2ccccc2c1=O	-7.0%	1.3	3.3	?	-2.5%	22.5%
CCN(CC)c1ccc(/C=C/[N+](=O)[O-])cc1	?	-4.1	-4.5	44.7µM*	/	-27.3%
CCC(CC)NCc1c[nH]c2ccccc12	22.4µM*	-0.9	3.3	14.1µM*	79.4µM*	-29.6%
COC1=CC2C3Cc4ccc(OC)c(O)c4[C@]2(CCN3C)CC1=O (stereo partly drawn)	/	/	/	-39.1%[2.33 µM]	/	/
C/C(=C/CCC(C)[C@H]1CC[C@@]2(C)C3=C(CC[C@]12C)[C@@]1(C)CCC(=O)C(C)(C)[C@@H]1CC3)C(=O)O (stereo partly drawn)	63.1µM*	6.4	1.9	?	?	10.1%
Cc1ccc(N2C(=O)NC(=O)/C(=C\c3ccc(N4CCOCC4)cc3)C2=O)cc1	-12.7%	12.4	4.9	?	0.5%	36.6%
Cc1cccc(N2CCN(C(=O)c3ccc(CNc4c(N5CCC(C)CC5)c(=O)c4=O)cc3)CC2)c1C	-23.2%	-0.4	-3.9	29.8%[59 µM]	?	-9.8%
CC1OC1P(=O)(O)O (stereo not drawn)	/	/	/	25.1µM*!	/	/
COc1cc(OC)c(OC)cc1/C=C1/C(=O)NC(=O)N(Cc2ccccc2)C1=O	-18.9%	-5.4	0.0	50.1µM*	-18.3%	21.7%
O=C1NC(=O)N(c2ccccc2)C(=O)/C1=C/c1coc2ccc(O)cc2c1=O	?	7.6	/	-114.4%[59 µM]	?	12.2%
C=CCn1c(O)c(/C=N/NC(=O)CCCC)c(=O)[nH]c1=S	79.4µM*	?	8.6	101.7%[59 µM]	?	18.2%
COc1ccc(C2C=C(c3ccccc3)Nc3nc(NC(=O)/C=C/c4ccccc4Cl)nn32)cc1 (stereo not drawn)	-6.0%	/	/	?	-28.2%	46.1%
CCCCCc1cc(O)c2c(c1)OC(C)(C)C1CC=C(C)CC21 (stereo not drawn)	/	/	/	-40.3%[12.7 µM]	/	/
N#CC(C#N)=NNc1ccc(-n2ccc(C(F)(F)F)n2)cc1	?	-7.0	0.9	31.6µM*	31.6µM*	-18.3%
COc1ccc(Cn2c(O)c(C=NCCN3CCOCC3)c(=O)[nH]c2=O)cc1	-5.5%	5.4	0.5	39.8µM*	-3.5%	41.2%
SMILES	JMJD2A Tudor	Six1-Eya2 blk	CtBP-E1A blk	G9a block	BAZ2B block	HP1b binding inh
Nc1cccc(N=Cc2c(O)n(Cc3ccc(F)cc3)c(=O)[nH]c2=O)c1	-17.1%	-1.4	-8.1	12.6µM*	1.5%	7.3%
O=c1[nH]c(=O)n(Cc2ccc(F)cc2)c(O)c1C=Nc1ccc(Cl)cc1	-2.8%	7.4	-1.1	-35.1%	6.3%	29.5%
CN(C)c1nc(-c2ccccc2)[n+](C)s1	-18.3%	7.4	5.2	3.16µM*	1.3%	0.8%
O=c1[nH]c(=O)n(-c2ccccc2)c(O)c1/C=C1/C(c2ccccc2)=Nc2ccccc21	?	0.7	-1.4	?	?	-9.8%
Cn1c(O)c(C=NCCN2CCOCC2)c(=O)n(C)c1=S	-6.5%	-0.8	-2.1	31.6µM*	?	4.8%
CC(C)N1CCN(c2ccc(O)cc2)CC1	?	-1.4	-2.9	8.91µM*	-6.3%	?
CCN(CC)S(=O)(=O)c1ccc(NN=C(C#N)C#N)cc1	?	-11.2	-2.7	?	?	?
Oc1cc2c(cc1O)[C@H]1c3ccccc3CN[C@@H]1CC2	/	/	/	2.51µM*	?	/
Cc1nc(N)sc1CCN	/	/	/	34.5%[59 µM]	/	/
CC(C)[C@]1(O)[C@@H](OC(=O)c2ccc[nH]2)[C@@]2(O)[C@@]3(C)C[C@]4(O)O[C@@]5([C@H](O)[C@@H](C)CC[C@]35O)[C@@]2(O)C41C	-12.4%	/	/	38.7%[59 µM]	/	28.8%
CCN(CC)CCNC(=O)c1c(O)c2ccccc2n(Cc2ccccc2)c1=O	79.4µM*	-1.4	-6.5	?	-37.0%	-7.7%
C[C@H](N)[C@@H](O)c1ccccc1	/	/	/	27.8%[21.5 µM]	/	/
CC(=NCc1ccco1)c1c(O)n(-c2ccccc2C)c(=O)[nH]c1=O	-13.0%	-5.3	-11.7	/	-5.5%	14.1%
Cc1cc(C)cc(N2C(=O)NC(=O)/C(=C\c3cccn3-c3ccccc3)C2=O)c1	-15.4%	9.4	5.6	?	-18.5%	17.6%
Cc1cccc(NC(=O)CSc2ccc(-c3ccco3)nn2)c1	-10.4%	-8.7	0.3	28.2µM*	-24.7%	22.6%
C=Cn1ccnc1P(=S)(c1ccc(N(C)C)cc1)c1nccn1C=C	?	-5.8	-21.0	-30.3%[59 µM]	?	10.7%
CCCCN1C(=O)NC(=O)C2(Cc3cc(C)ccc3N(C)C2)C1=O (stereo not drawn)	-16.0%	-8.9	-11.8	?	-7.1%	30.5%
CCN(CC)C(=O)N[C@@H]1C[C@H]2c3cccc4[nH]cc(c34)C[C@@H]2N(C)C1	/	/	/	17.5%[21.5 µM]	/	/
COC(=O)c1ccc(CC(C(=O)c2ccccc2)N(C)C)cc1 (stereo not drawn)	-31.8%	-1.7	/	?	-23.2%	14.7%
COc1cccc(N2C(=O)NC(=O)/C(=C/c3ccc4c(c3)Cc3ccccc3-4)C2=O)c1	56.2µM*	8.2	0.0	7.08µM*	44.7µM*	43.0%
c1ccc2sc(C3(N4CCCC4)CCCCC3)cc2c1	/	/	/	-3.9%[59 µM]	/	/
Cc1[nH]c2ccccc2c1C1=CCNCC1	?	-10.6	2.9	50.1µM*	?	-9.0%
CC(N)Cc1ccc(O)cc1 (stereo not drawn)	/	/	/	-33.9%[2.33 µM]	/	/
O=C1NC(=O)N(Cc2ccccc2)C(=O)/C1=C/C=C/c1ccco1	-30.0%	4.6	-3.3	/	35.5µM*	-0.1%
